Experimental data reported in the supplement of paper PMC6992640.
Counter-ions that a name gives are not always drawn. ± gives the standard deviation of the averaged measurements.

How the values were obtained:
Assay in all cases: cell viability (% of vehicle); higher = less cytotoxic
Settings in all cases: 10 µM; 72 h
[1] = system: HCI01 (cells of a triple-negative basal-like breast cancer xenograft)
[2] = system: HCI03 (cells of an ER-positive luminal breast cancer xenograft)
[3] = system: HCI09 (cells of a triple-negative luminal androgen receptor type breast cancer xenograft)
[4] = system: HCI11 (cells of an ER-positive luminal breast cancer xenograft)
[5] = system: HCI13 (cells of an ER-positive luminal breast cancer xenograft)
[6] = system: HCI16 (cells of a triple-negative basal-like breast cancer xenograft)
[7] = system: UCD52 (cells of a triple-negative basal-like breast cancer xenograft)
[8] = system: WHIM2 (cells of a triple-negative basal-like breast cancer xenograft)
[9] = system: WHIM30 (cells of a triple-negative basal-like breast cancer xenograft)
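Further: PDX cells carrying CMV promoter-driven luciferase, viability read as total photon flux per second by IVIS imaging following D-luciferin, vehicle control 0.1% DMSO.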

Structure (SMILES) | cell viability [1] | cell viability [2] | cell viability [3] | cell viability [4] | cell viability [5] | cell viability [6] | cell viability [7] | cell viability [8] | cell viability [9]
CC1C=CC=CCCC=CC=CC=CC=CC(OC2OC(C)C(O)C(N)C2O)CC2OC(O)(CC(O)C(O)CCC(O)CC(O)CC(O)CC(=O)OC(C)C(C)C1O)CC(O)C2C(=O)O (centres undefined) [Nystatin (Fungicidin)] | 121 ± 47 | 139 | 128 ± 2.6 | 98.5 | 167 ± 21 | 150 | 118 ± 0.94 | 96.5 ± 1.8 | 147 ± 6.6
O.O=P1(N(CCCl)CCCl)NCCCO1 (centres undefined) [Cyclophosphamide monohydrate] | 133 ± 17 | 147 | 90.3 ± 17 | 125 | 140 ± 5.4 | 125 | 98.5 ± 2.4 | 106 ± 2.2 | 130 ± 8.5
C[N+]1(C)CCCC(OC(=O)C(O)(c2ccccc2)c2ccccc2)C1.[Br-] (centres undefined) [Mepenzolate Bromide] | 109 ± 6.9 | 133 | 103 ± 5.9 | 108 | 133 ± 27 | 108 | 87.5 ± 8.5 | 98.1 ± 7.5 | 128 ± 2.7
C[N+](C)(C)CC(=O)O.[Cl-] [Betaine hydrochloride] | 111 ± 4.8 | 123 | 95.3 ± 4.7 | 103 | 113 ± 11 | 122 | 82 ± 6.6 | 95.5 ± 6.1 | 107 ± 2.4
CCOC(=O)c1cncn1C(C)c1ccccc1 (centres undefined) [Etomidate] | 114 ± 2.7 | 89.8 | 96.6 ± 3.1 | 90.1 | 103 ± 14 | 77.5 | 88.6 ± 2.2 | 81.8 ± 20 | 117 ± 6.2
CC(=O)O[C@@]12CO[C@@H]1C[C@@H](O)[C@@]1(C)C(=O)[C@@H](O)C3=C(C)[C@@H](O)C[C@@](O)([C@@H](OC(=O)c4ccccc4)[C@H]21)C3(C)C [10-DAB (10-Deacetylbaccatin)] | 138 ± 19 | 107 | 99.3 ± 2.1 | 108 | 97.8 ± 2.6 | 126 | 79.2 ± 2.9 | 84.7 ± 18 | 126 ± 7.2
CC1CNCCc2ccc(Cl)cc21.Cl (centres undefined) [Lorcaserin HCl] | 96.6 ± 5.8 | 110 | 100 ± 5.7 | 81.3 | 94.9 ± 12 | 106 | 90.3 ± 3.9 | 82.89 ± 0.73 | 111.3 ± 0.19
CCC1(c2ccc(N)cc2)CCC(=O)NC1=O (centres undefined) [Aminoglutethimide] | 108 ± 13 | 113 | 103 ± 12 | 103 | 112 ± 12 | 103 | 93.01 ± 0.41 | 88.9 ± 8 | 108 ± 2.7
CN1C(=O)CCS(=O)(=O)C1c1ccc(Cl)cc1 (centres undefined) [Chlormezanone] | 90 ± 11 | 118 | 92.3 ± 7.5 | 105 | 71.1 ± 7.2 | 122 | 104 ± 10 | 113 ± 12 | 172.2 ± 0.74
Cc1cccc(C(C)c2cnc[nH]2)c1C.Cl (centres undefined) [Dexmedetomidine HCl] | 110 ± 1.2 | 103 | 91.2 ± 26 | 103 | 82.7 ± 11 | 89.9 | 86.7 ± 1.2 | 72.3 ± 17 | 112.3 ± 0.75
CCC[C@H](C)[C@@]1(CC)C(=O)N=C([O-])NC1=O.[Na+] [Pentobarbital sodium salt] | 86.4 ± 3 | 105 | 81.9 ± 8.1 | 85.2 | 96.3 ± 17 | 87 | 86.6 ± 2.1 | 96.2 ± 21 | 99.4 ± 11
C=C1CC2C(CCC3(C)C(=O)CCC23)C2(C)C=CC(=O)C=C12 (centres undefined) [Exemestane] | 166 ± 17 | 103 | 101 ± 14 | 124 | 150 ± 6.5 | 124 | 159 ± 17 | 128 ± 28 | 151 ± 15
N/C(N)=N\N.Cl [Aminoguanidine hydrochloride] | 100 ± 16 | 105 | 95.2 ± 6.9 | 64 | 90 ± 2.4 | 118 | 99.6 ± 9.3 | 95.1 ± 21 | 53.4 ± 6.4
NC(Cc1ccc(N(CCCl)CCCl)cc1)C(=O)O (centres undefined) [Melphalan] | 76 ± 14 | 116 | 91.1 ± 6.3 | 107 | 77.7 ± 3.6 | 63.1 | 75.3 ± 11 | 58.5 ± 8.7 | 124 ± 3.2
Cl.NCC1(CC(=O)O)CCCCC1 [Gabapentin HCl] | 142 ± 42 | 121 | 94.2 ± 3.2 | 90.2 | 109 ± 14 | 120 | 80.45 ± 0.75 | 85.7 ± 7.6 | 115.5 ± 0.43
COc1cc2c(c(OC)c1OC)-c1ccc(OC)c(=O)cc1C(NC(C)=O)CC2 (centres undefined) [Colchicine] | 141 ± 19 | 109 | 120 ± 4.5 | 102 | 44.3 ± 2.3 | 108 | 146 ± 28 | 96 ± 9 | 145 ± 7.8
O=C(OC1CC2CCC(C1)[N+]21CCCC1)C(O)(c1ccccc1)c1ccccc1.[Cl-] (centres undefined) [Trospium chloride] | 158 ± 1.6 | 119 | 112 ± 5.4 | 124 | 157 ± 39 | 165 | 101 ± 10 | 110 ± 14 | 121 ± 3.2
Cn1cc(C2=C(c3cn(C4CCN(Cc5ccccn5)CC4)c4ccccc34)C(=O)NC2=O)c2ccccc21 | 94 ± 30 | 95.8 | 72.7 ± 44 | 82.3 | 72.1 ± 9.6 | 99.5 | 49 ± 7.5 | 107 ± 18 | 119 ± 5.6
Cc1cccc(C)c1NC1=NCCCS1.Cl [Xylazine HCl] | 159 ± 36 | 120 | 110 ± 12 | 115 | 105 ± 6.4 | 124 | 92.3 ± 11 | 120 ± 7 | 127 ± 8
CC(O)(CS(=O)(=O)c1ccc(F)cc1)C(=O)Nc1ccc(C#N)c(C(F)(F)F)c1 (centres undefined) [Bicalutamide] | 108 ± 8.9 | 113 | 90.6 ± 13 | 90.2 | 127 ± 3.6 | 108 | 89.7 ± 11 | 90.2 ± 6.4 | 108 ± 3.1

Structure (SMILES) | cell viability [1] | cell viability [2] | cell viability [3] | cell viability [4] | cell viability [5] | cell viability [6] | cell viability [7] | cell viability [8] | cell viability [9]
CCC1(C)CC(=O)NC(=O)C1 [Bemegride] | 112 ± 13 | 96.5 | 91.7 ± 10 | 109 | 162 ± 13 | 108 | 85.8 ± 8.3 | 97.9 ± 6 | 97.2 ± 8.1
Cc1cccc(C)c1NC(=O)CN1CCCC1=O [Nefiracetam] | 124 ± 21 | 128 | 99.9 ± 6.5 | 91.9 | 149 ± 33 | 113 | 74.9 ± 0.92 | 85.6 ± 9.6 | 165 ± 5.6
O=C1CCC2(O)C3Cc4ccc(O)c5c4C2(CCN3CC2CC2)C1O5 (centres undefined) [Naltrexone] | 111 ± 8.9 | 121 | 97.4 ± 10 | 103 | 100.1 ± 0.98 | 93.4 | 94.5 ± 12 | 92.4 ± 14 | 130 ± 23
C=CCN1CCC23c4c5ccc(O)c4OC2C(=O)CCC3(O)C1C5.Cl (centres undefined) [Naloxone HCl] | 124 ± 20 | 125 | 101 ± 18 | 93.5 | 130 ± 23 | 112 | 74.1 ± 13 | 86 ± 15 | 91.4 ± 2.9
N#Cc1ccccc1-c1cc(-c2ccccn2)cn(-c2ccccc2)c1=O [Perampanel] | 102 ± 10 | 89.9 | 85.1 ± 33 | 94 | 83.3 ± 4.5 | 70.4 | 79.2 ± 12 | 89.14 ± 0.86 | 97 ± 4.1
CCNCC.O=C(O)Cc1ccccc1Nc1c(Cl)cccc1Cl [Diclofenac Diethylamine] | 91.7 ± 19 | 77.9 | 88.7 ± 1.8 | 83.1 | 70.4 ± 10 | 113 | 69 ± 2.6 | 108 ± 7.9 | 94.02 ± 0.47
CN(C)C1C(=O)C(C(N)=O)=C(O)C2(O)C(=O)C3=C(O)c4c(O)cccc4C(C)(O)C3C(O)C12.O.O (centres undefined) [Oxytetracycline Dihydrate] | 81.3 ± 15 | 129 | 111 ± 22 | 83.1 | 123.2 ± 0.95 | 116 | 95.3 ± 1.7 | 72.2 ± 15 | 123.8 ± 0.32
Cc1cccc(C(C)c2cnc[nH]2)c1C (centres undefined) [Dexmedetomidine] | 129 ± 5.7 | 106 | 90.4 ± 10 | 105 | 103 ± 16 | 148 | 92.7 ± 0.94 | 106 ± 9.5 | 120 ± 5.1
O=P1(N(CCCl)CCCl)NCCCO1 (centres undefined) [Cyclophosphamide] | 107 ± 4.7 | 98 | 104.9 ± 0.44 | 88.5 | 112 ± 5.9 | 80.3 | 99.09 ± 0.21 | 79.86 ± 0.25 | 115 ± 14
CCCC[N+]1(C)[C@@H]2C[C@@H](OC(=O)[C@H](CO)c3ccccc3)C[C@H]1[C@@H]1O[C@@H]12 (some centres undefined) [Scopolamine butylbromide] | 105 ± 5.4 | 116 | 88.8 ± 19 | 97.3 | 97.4 ± 2.5 | 119 | 100.7 ± 0.64 | 137 ± 14 | 133 ± 4.2
O=c1cccc2n1C[C@@H]1CNC[C@H]2C1 [Cytisine] | 93.3 ± 12 | 112 | 97.8 ± 15 | 95 | 106 ± 14 | 128 | 90.9 ± 4.7 | 87.9 ± 19 | 81.4 ± 3.6
Cl.NCC(O)c1ccc(O)cc1 (racemic) [(+,-)-Octopamine HCl] | 101 ± 10 | 119 | 93 ± 10 | 98.3 |  | 120 | 91.1 ± 16 | 87.9 ± 7.5 | 149.4 ± 0.28
CN(C)C1C(=O)C(C(N)=O)=C(O)C2(O)C(=O)C3=C(O)c4c(O)cccc4C(C)(O)C3C(O)C12 (centres undefined) [Oxytetracycline (Terramycin)] | 83 ± 9.9 | 126 | 108 ± 23 | 85.3 | 115 ± 6.2 | 122 | 99.8 ± 2.1 | 72.1 ± 17 | 121 ± 4.7
Cc1c(N)nc(C(CC(N)=O)NCC(N)C(N)=O)nc1C(=O)NC(C(=O)NC(C)C(O)C(C)C(=O)NC(C(=O)NCCc1nc(-c2nc(C(=O)NCCC[S+](C)C)cs2)cs1)C(C)O)C(O[C@@H]1O[C@@H](CO)[C@@H](O)[C@H](O)[C@@H]1O[C@H]1O[C@H](CO)[C@@H](O)[C@H](OC(N)=O)[C@@H]1O)c1cnc[nH]1 (some centres undefined) [Bleomycin Sulfate] | 117 ± 3.2 |  | 61.2 ± 15 | 106 | 39.2 ± 24 | 83.4 | 109 ± 6.6 | 77 ± 1.2 | 100 ± 27
O=S(=O)(F)Cc1ccccc1 | 131 ± 25 | 127 | 89.27 ± 0.7 | 92.5 | 87.2 ± 19 | 100 | 106.1 ± 0.78 | 104 ± 31 | 111 ± 22
NC(=O)CN1CC(O)CC1=O (centres undefined) [Oxiracetam] | 111 ± 16 | 115 | 98.3 ± 9.9 | 71 | 123 ± 12 | 126 | 117 ± 3.4 | 112 ± 15 | 134 ± 8.7
OC(c1ccccc1)(c1ccccc1)C1CCNCC1 [Azacyclonol] | 98.1 ± 19 | 137 | 84.5 ± 38 | 93.8 | 79 ± 10 | 110 | 95.8 ± 10 | 109 ± 34 | 113 ± 2.1
C#CC1(O)C=CC2C3CCC4=CC(=O)CCC4C3CCC21CC (centres undefined) [Gestodene] |  | 149 | 97.4 ± 20 | 122 | 179 ± 25 | 184 | 143.1 ± 1.4 | 106 ± 5 | 
O=c1[nH]c2ccccc2n1CCCN1CCC(n2c(=O)[nH]c3cc(Cl)ccc32)CC1 [Domperidone] | 195 ± 80 | 103 | 113 ± 65 | 84.9 |  |  | 128 ± 5.5 | 83.8 ± 4.6 | 176 ± 9.8
Cl.O=C1CCC2(O)C3Cc4ccc(O)c5c4C2(CCN3CC2CC2)C1O5 (centres undefined) [Naltrexone HCl] | 120 ± 20 | 143 | 108.5 ± 0.5 | 108 | 167 ± 2.8 | 151 | 80.3 ± 20 | 88.9 ± 6 | 92.9 ± 7.2
